# Counter-ions that a name gives are not always drawn.
# Tested on: U-2932
# Experiment: growth inhibition by drug alone (1 - RLU/untreated control) (fraction); higher = stronger inhibition
# Conditions: 177Lu-lilotomab satetraxetan 0 ug/ml
# Protocol: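 U-2932 ABC-DLBCL cells were pretreated or not for 18 h with 1 ug/ml 177Lu-lilotomab satetraxetan (600 MBq/mg), washed and seeded (3000 cells/well) on 384-well plates pre-printed with the Selleck Cambridge Cancer Compound library. Viability was read by RealTime-Glo luminescence on days 3-6 after seeding. Effect = 1 - RLU/mean RLU of the 48 untreated no-drug control wells per plate; Bliss score = (M-E)/(1-Fa), with E the expected Bliss-additive effect.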
SMILES,"growth inhibition by drug alone (10 nM, time (day): 3)","growth inhibition by drug alone (10 nM, time (day): 4)","growth inhibition by drug alone (10 nM, time (day): 5)","growth inhibition by drug alone (10 nM, time (day): 6)","growth inhibition by drug alone (1000 nM, time (day): 3)","growth inhibition by drug alone (1000 nM, time (day): 4)","growth inhibition by drug alone (1000 nM, time (day): 5)","growth inhibition by drug alone (1000 nM, time (day): 6)"
O=C1c2c(O)ccc(O)c2C(=O)c2c(NCCNCCO)ccc(NCCNCCO)c21 [Mitoxantrone Hydrochloride],0.436,0.52,0.635,0.732,0.945,0.971,0.981,0.986
Cn1cc(C2=C(c3ccc(Cl)cc3Cl)C(=O)NC2=O)c2ccccc21,-0.00858,0.00823,0.113,-0.0764,-0.0209,-0.0468,-0.0762,-0.00785
C[S+]([O-])c1ccc(-c2nc(-c3ccc(F)cc3)c(-c3ccncc3)[nH]2)cc1 (stereo not given),0.109,0.0691,0.0651,0.00981,0.494,0.396,0.258,0.202
"CN(C)CCOc1ccc(/C(=C(/CCCl)c2ccccc2)c2ccccc2)cc1 [Toremifene Citrate (Fareston, Acapodene)]",0.147,0.112,-0.00292,-0.0137,0.104,0.101,-0.00882,0.0143
CC(=O)c1c(C)c2cnc(Nc3ccc(N4CCNCC4)cn3)nc2n(C2CCCC2)c1=O,0.0532,0.0389,-0.0177,-0.186,-0.0353,-0.0097,-0.082,-0.259

# Reference: the supplement of paper PMC6897291
